# Results: the supplement of paper PMC9334596
# “And” between values parts separate entries of the source, which are not always exact repeats. Equal values may be shown once. In all, about 5,300 compounds were measured (“PER2::LUC luminescence relative to vehicle control”: median about 0.96, highest 2% from about 1.3 on). The full list was thinned out, with the highest values kept by preference.
# Test system: mPer2Luc MEF
# Test: PER2::LUC luminescence relative to vehicle control (fold of vehicle); higher = higher PER2::LUC reporter signal
# Conditions: 10 µM
# Summary of the method: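 The value is PER2::LUC luminescence expressed as fold of vehicle control. Mouse embryonic fibroblasts carrying the mPer2Luc reporter were seeded at ~3000 cells per well in 384-well plates and grown in DMEM with 10% FBS at 37 °C and 5% CO2. Compounds from commercial libraries were added at 10 μM 48 h after seeding, and luminescence was read with the ONE-Glo luciferase assay system 24 h and 30 h after treatment, followed by an alamarBlue viability assay.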
structure (smiles),measurement,setting,value
CCCCCCC(=O)CCCCCC/C=C/C[C@@H](O)[C@H](O)[C@@](N)(CO)C(=O)O,PER2::LUC luminescence,time after treatment 24 h,1.26
same,PER2::LUC luminescence,time after treatment 30 h,1.35
COC1=CC(=O)O[C@@H](/C=C/c2ccccc2)C1,PER2::LUC luminescence,time after treatment 24 h,1.28
same,PER2::LUC luminescence,time after treatment 30 h,1.35
CC1=C[C@]23C(=O)[C@@H](C=C(CO)[C@@H](O)[C@]2(O)[C@H]1O)[C@H]1[C@@H](C[C@H]3C)C1(C)C,PER2::LUC luminescence,time after treatment 24 h,0.981
same,PER2::LUC luminescence,time after treatment 30 h,0.957
O=[N+]([O-])c1ccc([As](=O)(O)O)cc1,PER2::LUC luminescence,time after treatment 24 h,1.13
same,PER2::LUC luminescence,time after treatment 30 h,0.866
O=C(O)[C@@H]1C[C@H]2C[C@@H](CP(=O)(O)O)CC[C@H]2CN1,PER2::LUC luminescence,time after treatment 24 h,1.03
same,PER2::LUC luminescence,time after treatment 30 h,0.966
CC1(C)C(=O)N(c2ccc(C#N)c(C(F)(F)F)c2)C(=S)N1c1ccc(C(N)=O)c(F)c1,PER2::LUC luminescence,time after treatment 24 h,1.06
same,PER2::LUC luminescence,time after treatment 30 h,1.11
NC(=O)CI,PER2::LUC luminescence,time after treatment 24 h,1.59
same,PER2::LUC luminescence,time after treatment 30 h,1.31
COc1ccc(C(C)(C)C)cc1CN[C@H]1C2CCN(CC2)[C@H]1C(c1ccccc1)c1ccccc1,PER2::LUC luminescence,time after treatment 24 h,0.868
same,PER2::LUC luminescence,time after treatment 30 h,0.939
NNC(N)=O,PER2::LUC luminescence,time after treatment 24 h,1.09
same,PER2::LUC luminescence,time after treatment 30 h,0.875
CC(=O)Oc1ccc(/C=C/c2cc(OC(C)=O)cc(OC(C)=O)c2)cc1,PER2::LUC luminescence,time after treatment 24 h,1.76
same,PER2::LUC luminescence,time after treatment 30 h,1.65
NCCc1ccccc1,PER2::LUC luminescence,time after treatment 24 h,1.03
same,PER2::LUC luminescence,time after treatment 30 h,1.04
COC1=CC(=O)O[C@@H](/C=C/c2ccc3c(c2)OCO3)C1,PER2::LUC luminescence,time after treatment 24 h,0.149
same,PER2::LUC luminescence,time after treatment 30 h,0.152
Cc1o[nH]c(=O)c1CC(N)C(=O)O (racemic),PER2::LUC luminescence,time after treatment 24 h,0.875
same,PER2::LUC luminescence,time after treatment 30 h,0.984
NC(CCCCCP(=O)(O)O)C(=O)O (racemic),PER2::LUC luminescence,time after treatment 24 h,1.22
same,PER2::LUC luminescence,time after treatment 30 h,1.09
Cn1cnc(CCN)c1,PER2::LUC luminescence,time after treatment 24 h,0.826
same,PER2::LUC luminescence,time after treatment 30 h,0.66
Cc1[nH]c2ccc(O)cc2c1CCN,PER2::LUC luminescence,time after treatment 24 h,1.08 and 1.05
same,PER2::LUC luminescence,time after treatment 30 h,0.977 and 1.35
NCCc1ccc(O)cc1,PER2::LUC luminescence,time after treatment 24 h,1.03 and 0.947
same,PER2::LUC luminescence,time after treatment 30 h,0.942 and 0.934
NCCc1ccccn1,PER2::LUC luminescence,time after treatment 24 h,0.99
same,PER2::LUC luminescence,time after treatment 30 h,1.45
CC(=O)OC12CC(C)C3(O)C4C=C(C)C(=O)[C@@]4(O)CC(CO)=C[C@H]3C1C2(C)C (stereo not given in full),PER2::LUC luminescence,time after treatment 24 h,1.15
same,PER2::LUC luminescence,time after treatment 30 h,0.967
O=C(O)CF,PER2::LUC luminescence,time after treatment 24 h,1.08
same,PER2::LUC luminescence,time after treatment 30 h,1.08
C[C@@H]1OC(=O)[C@H]2C[C@H]3CCCC[C@@H]3[C@@H](/C=C/[C@H]3CCC[C@H](C)N3C)[C@@H]12,PER2::LUC luminescence,time after treatment 24 h,0.807
same,PER2::LUC luminescence,time after treatment 30 h,0.884
O=[N+]([O-])c1cc([As](=O)(O)O)ccc1O,PER2::LUC luminescence,time after treatment 24 h,1.08
same,PER2::LUC luminescence,time after treatment 30 h,1.54
COC1=CC(=O)O[C@@H](CCc2ccc3c(c2)OCO3)C1,PER2::LUC luminescence,time after treatment 24 h,0.859
same,PER2::LUC luminescence,time after treatment 30 h,0.763
CC(C)CC(NC(=O)C(Cc1ccccc1)NC(=O)CNC(=O)C(C)NC(=O)C(N)Cc1ccc(O)cc1)C(=O)O (stereo not given),PER2::LUC luminescence,time after treatment 24 h,1.03
same,PER2::LUC luminescence,time after treatment 30 h,0.904
CN(C(=O)Cc1ccc(Cl)c(Cl)c1)[C@H](CN1CCCC1)c1cccc(N=C=S)c1,PER2::LUC luminescence,time after treatment 24 h,0.676
same,PER2::LUC luminescence,time after treatment 30 h,0.687
C=CCc1ccc(OC)cc1,PER2::LUC luminescence,time after treatment 24 h,0.993
same,PER2::LUC luminescence,time after treatment 30 h,0.968
COC(N)=O,PER2::LUC luminescence,time after treatment 24 h,1.07
same,PER2::LUC luminescence,time after treatment 30 h,1.01
CC(=O)Nc1cc([As](=O)(O)O)ccc1O,PER2::LUC luminescence,time after treatment 24 h,1.04 and 1.02
same,PER2::LUC luminescence,time after treatment 30 h,1.06 and 0.878
N=C(N)NCCCCCCCCCCNC(=N)N,PER2::LUC luminescence,time after treatment 24 h,0.972
same,PER2::LUC luminescence,time after treatment 30 h,0.965
CCCN1C[C@H](C)N([C@H](c2ccc(C(=O)N(CC)CC)cc2)c2cccc(OC)c2)C[C@H]1C,PER2::LUC luminescence,time after treatment 24 h,0.894
same,PER2::LUC luminescence,time after treatment 30 h,0.899
CCCC(=O)O[C@@H]1[C@@H](C)[C@@]2(O)[C@@H](C=C(CO)C[C@]3(O)C(=O)C(C)=C[C@@H]23)[C@@H]2C(C)(C)[C@]12OC(=O)CCC,PER2::LUC luminescence,time after treatment 24 h,1.13
same,PER2::LUC luminescence,time after treatment 30 h,0.899
CCN(CC)C(=O)NC1CC2c3cccc4[nH]cc(c34)CC2N(C)C1 (stereo not given),PER2::LUC luminescence,time after treatment 24 h,0.846
same,PER2::LUC luminescence,time after treatment 30 h,0.986
COc1ccc(O)c(C(C)(C)C)c1.COc1ccc(O)cc1C(C)(C)C,PER2::LUC luminescence,time after treatment 24 h,0.868
same,PER2::LUC luminescence,time after treatment 30 h,1.18
COc1cc2c(cc1F)C(c1ccccc1Cl)=Nc1c(n[nH]c1C)N2,PER2::LUC luminescence,time after treatment 24 h,0.461
same,PER2::LUC luminescence,time after treatment 30 h,0.367
NCC(CC(=O)O)c1ccc(Cl)s1 (racemic),PER2::LUC luminescence,time after treatment 24 h,1.04
same,PER2::LUC luminescence,time after treatment 30 h,0.985
NCCc1c[nH]c2ccc(O)cc12,PER2::LUC luminescence,time after treatment 24 h,0.925
same,PER2::LUC luminescence,time after treatment 30 h,0.97
Cc1ncc(C[n+]2csc(CCO)c2C)c(=O)[nH]1,PER2::LUC luminescence,time after treatment 24 h,1.01
same,PER2::LUC luminescence,time after treatment 30 h,0.895
COc1ccc(/C=C/c2cc(O)cc(O)c2)cc1,PER2::LUC luminescence,time after treatment 24 h,1.69
same,PER2::LUC luminescence,time after treatment 30 h,1.76
CC(=O)OCC1=C[C@H]2[C@@H]3C(C)(C)[C@]3(OC(=O)Cc3ccccc3)C[C@@H](C)[C@]2(O)[C@@H]2C=C(C)C(=O)[C@@]2(O)C1,PER2::LUC luminescence,time after treatment 24 h,1.21
same,PER2::LUC luminescence,time after treatment 30 h,1.09
COc1c2c3c4c(c(OC)c(=O)c5c(O)cc(OC)c(c6c(OC)cc(O)c(c1=O)c63)c54)[C@@H](C(C)=O)[C@@](C)(O)C2,PER2::LUC luminescence,time after treatment 24 h,1.14
same,PER2::LUC luminescence,time after treatment 30 h,1.06
C=C(C)c1cc2cc(C(C)=O)c(O)cc2o1,PER2::LUC luminescence,time after treatment 24 h,1.31
same,PER2::LUC luminescence,time after treatment 30 h,1.39
OCC1C(O)C(O)C2C(O)CCN12 (stereo not given),PER2::LUC luminescence,time after treatment 24 h,1.1
same,PER2::LUC luminescence,time after treatment 30 h,1.08
CC[C@H](C)[C@@H]([C@@H](CC(=O)N1CCC[C@H]1[C@H](OC)[C@@H](C)C(=O)N[C@H](C)[C@@H](O)c1ccccc1)OC)N(C)C(=O)[C@@H](NC(=O)[C@@H](NC)C(C)C)C(C)C,PER2::LUC luminescence,time after treatment 24 h,0.378
same,PER2::LUC luminescence,time after treatment 30 h,0.38
COc1cc(=O)oc(/C=C/C=C/C=C/C(C)=C/[C@@]2(C)O[C@H](C)[C@](C)(O)[C@H]2O)c1C,PER2::LUC luminescence,time after treatment 24 h,0.952
same,PER2::LUC luminescence,time after treatment 30 h,0.913
"C=CCN1CC[C@@]2(C)c3cc(O)ccc3C[C@@H]1C2C (single isomer, unassigned; (+))",PER2::LUC luminescence,time after treatment 24 h,0.969
same,PER2::LUC luminescence,time after treatment 30 h,0.939
